# Source: PubChem BioAssay (NCI)
# “And” between values parts separate entries of the source, which are not always exact repeats. Equal values may be shown once. This is part of a sample that, as a whole, favours compounds with a hit. Of some 83,000 tested, about 20% had one in any assay.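 Single-dose data. Exposure time 48 hours. Values below 10 considered active.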 The source made the active and inactive calls.
# Legend:
# Assay in all cases: NCI-60 one-dose screen, 48 h (100 = growth as untreated, 0 = no growth, -100 = all killed)
# Conditions in all cases: 10 µM
# SK-MEL-2 melanoma = test system: SK-MEL-2 melanoma
# EKVX NSCLC = test system: EKVX NSCLC
# SN12C renal = test system: SN12C renal
# UO-31 renal = test system: UO-31 renal
# TK-10 renal = test system: TK-10 renal
# ACHN renal = test system: ACHN renal
# CAKI-1 renal = test system: CAKI-1 renal
# A498 renal = test system: A498 renal
# CCRF-CEM leukemia = test system: CCRF-CEM leukemia
# MOLT-4 leukemia = test system: MOLT-4 leukemia
Compound,growth (SK-MEL-2 melanoma),growth (EKVX NSCLC),growth (SN12C renal),growth (UO-31 renal),growth (TK-10 renal),growth (ACHN renal),growth (CAKI-1 renal),growth (A498 renal),growth (CCRF-CEM leukemia),growth (MOLT-4 leukemia)
O=C(C(=Cc1ccccc1)C(=O)c1ccccc1)c1ccccc1,90% (inactive) and 83.2% (inactive),79.2% (inactive) and 103% (inactive),78.6% (inactive) and 82.7% (inactive),60.9% (inactive) and 87.8% (inactive),124% (inactive) and 87.7% (inactive),62.3% (inactive) and 85.8% (inactive),84.5% (inactive) and 86.8% (inactive),72.2% (inactive) and 88.6% (inactive),10.8% (inactive) and 81.8% (inactive),10.6% (inactive) and 85.4% (inactive)
CCO/C=C1\SC(=S)N(c2cccc(O)c2)C1=O,87.4% (inactive),,98.1% (inactive),79.5% (inactive),88.3% (inactive),102% (inactive),98.9% (inactive),118% (inactive),,96.7% (inactive)
NNc1c2ccccc2nc2ccccc12,,58.3% (inactive),52.2% (inactive),61.4% (inactive),45.4% (inactive),46.7% (inactive),,49.3% (inactive),37.7% (inactive),29% (inactive)
CSC1SCC2C(=O)N(C)C(C(C)C)C(=O)OCC(NC(=O)c3cnc4ccccc4n3)C(=O)NC(C)C(=O)N(C)C1C(=O)N(C)C(C(C)C)C(=O)OCC(NC(=O)c1cnc3ccccc3n1)C(=O)NC(C)C(=O)N2C (centres undefined),-28.3% (active),-8.18% (active),8.11% (active),13.4% (inactive),20.1% (inactive),2.44% (active),-13% (active),-76.6% (active),-25.7% (active),-33.8% (active)
CCCCCCCCCCCC[N+](C)(C)Cc1ccccc1,-11.9% (active),,10.1% (inactive),55.4% (inactive),-1.57% (active),78.7% (inactive),82.1% (inactive),79% (inactive),-15.9% (active),-21.9% (active)
C[n+]1c2cc(N)ccc2cc2ccc(N)cc21,,-23.9% (active) and 5.67% (active) and -26.5% (active),,,,6.76% (active) [middle of 4 runs],-22.5% (active) and 9.14% (active),,17.7% (inactive) [middle of 4 runs],9.49% (active) [middle of 4 runs]
CN(C)C(=S)SC(=S)N(C)C,107% (inactive) and 93.2% (inactive),,101% (inactive) and 103% (inactive),91.2% (inactive) and 79.1% (inactive),113% (inactive) and 112% (inactive),101% (inactive) and 107% (inactive),104% (inactive) and 103% (inactive),94.7% (inactive),80.6% (inactive) and 71.3% (inactive),92.4% (inactive) and 85% (inactive)
